Screening data as filed in PubChem BioAssay.
Hits are enriched below; roughly 9% of the tested compounds scored in any of these assays.
Lamin A splicing: changes lamin A minigene splicing in HeLa cells | HeLa LMNA splicing GFP/RFP minigene ratio, 48 h | Potency, µM (series often up to 46.1 µM), most hits filed as inhibitors | 200,000 tested, 0.01% active | AID 1487; active means well fitted inhibition curve with a large enough effect in the signal ratio, with a control signal flat, not every such curve was filed as active; inconclusive means small, poorly fitted or top-dose-only effect, or effect the other way, or a change in a side signal; the % refers to the signal ratio
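S3 HeLa stable clones carrying a lamin A-EGFP splicing minigene plus DsRed2 were seeded at 600 cells/well in Opti-MEM with 2% FBS, pin-dosed and incubated 48 h at 37°C. Acumen cytometry (488 nm) gave the GFP/RFP total-intensity ratio.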
ALDH1A1 inh: inhibitors of human aldehyde dehydrogenase 1A1. P00352. Purified ALDH1A1, NADH fluorescence, propionaldehyde substrate. Potency, µM (series often up to 75.3 µM), actives largely listed as inhibitors. 220,000 tested, 7.3% active. AID 1030; active means well fitted inhibition curve with a large enough effect, not every such curve was filed as active; inconclusive means small, poorly fitted or top-dose-only effect, or another doubt; inactive means no such curve, though single readings can be large or run the other way
HPGD inh: blocks human HPGD enzyme activity. P15428. purified HPGD, NADH fluorescence kinetic, PGE2 substrate. Potency, µM, hits mostly inhibitors. 150,000 tested, 4.3% active; active means well fitted inhibition curve with a large enough effect, not every such curve was filed as active; inconclusive means small, poorly fitted or top-dose-only effect, or another doubt; inactive means no such curve, though single readings can be large or run the other way
Target sequence (P15428 whole entry, looked up): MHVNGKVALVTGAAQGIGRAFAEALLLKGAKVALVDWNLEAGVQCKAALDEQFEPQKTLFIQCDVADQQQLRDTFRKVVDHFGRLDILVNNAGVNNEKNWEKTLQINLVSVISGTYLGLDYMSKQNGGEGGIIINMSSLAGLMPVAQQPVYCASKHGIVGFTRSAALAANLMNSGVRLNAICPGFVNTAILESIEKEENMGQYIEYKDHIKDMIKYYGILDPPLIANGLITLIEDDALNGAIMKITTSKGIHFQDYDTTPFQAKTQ
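NADH formation kinetics: reaction with 30 uM PGE2 and 1 mM NAD+ (final), 20 nM enzyme, Tris-HCl pH 8 with Tween 20, after 15 min compound preincubation at room temperature. Fluorescence change, last versus first of five reads.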
IMPase Li inh: IMPase inhibition in cells with lithium potentiation; AID 1457; CHO-M1 cells, IP1 TR-FRET (IP-One), carbachol + lithium; 210,000 tested, 0.35% active; Potency, µM (doses to about 59.4 µM), usual class: inhibitors;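 further: IP1 builds up when IMPase is blocked and the TR-FRET signal falls; nearly all actives have a fitted effect of over 50% in size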
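CHO-M1, 2000 cells/well, 16–30 h culture; cpd + low Li+, 30 min 37C; lysis with d2-IP1/Eu-anti-IP1 Ab, 10 min RT; TR-FRET 665/620 ratio and 620 channel; AC50 via Hill.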
Luc counter: counter-screen: inhibitors of Kinase-Glo firefly luciferase | Q27757 | Kinase-Glo luciferase, ATP luminescence, 8 min | Potency, µM (top dose mostly 38.3 µM), most hits filed as inhibitors | 200,000 tested, 0.28% active; further: nearly all actives have a fitted effect of over 60% in size
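Compound is pinned into ATP-containing buffer (10 uM ATP, imidazole pH 7.2, 7 mM MgCl2). Kinase-Glo luciferase reagent is then added. Light output is recorded following an 8-min room-temperature incubation.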
Each line names hits and unclear results; the compound was inactive in the other large screens. Unless noted, the call rests on the fitted dose curve; in most records, active means well fitted curve in the direction sought with a large enough effect; inconclusive means small, poorly fitted or top-dose-only effect, or another doubt; inactive means no such curve, though single readings can be large; an effect the other way counts as inactive or inconclusive.

CCc1nc(SCC(=O)c2ccc(C)c(C)c2)n[nH]1	ALDH1A1 inh inconclusive, HPGD inh inconclusive
COc1ccccc1-n1cnnc1SC(C)C(=O)Nc1ccc(NC(C)=O)cc1 (stereo not given)	none (no result: Lamin A splicing, HPGD inh)
Oc1ccc(C(=S)N2CCCCC2)cc1	ALDH1A1 inh 22µM, HPGD inh inconclusive
C/C(CC(=O)Nc1ccccc1Cl)=N\NC(=O)C(=O)NCCO	ALDH1A1 inh 10µM (no result: HPGD inh)
C[C@H](CO)NC(=O)[C@H](C)[C@H]1C[C@]1(C)[C@H](NC(=O)OCc1ccccc1)c1ccccc1	ALDH1A1 inh 22.4µM
O=C(c1ccc(COc2ccc(Cl)cc2)cc1)N1CCCCC1	ALDH1A1 inh 28µM (no result: HPGD inh)
COc1ccc2[nH]c(=O)c(C(c3nnnn3CC3CCCO3)N3CCCCC3)cc2c1 (stereo not given)	ALDH1A1 inh inconclusive (no result: HPGD inh)
CCOC(=O)c1ccc(N2Cc3cc(C)c(C)cc3C2)cc1O	none
CCc1ccc(C(=O)Cn2ncc(Cl)c(Cl)c2=O)cc1	Lamin A splicing inconclusive, ALDH1A1 inh 14.1µM
CC(C)CNC1=CC(=O)CC(c2ccco2)C1 (stereo not given)	ALDH1A1 inh 14µM
CCC1CCCCN1C(=O)C1CC(c2cc(Cl)c(OC)cc2OC)=NO1 (stereo not given)	ALDH1A1 inh inconclusive, HPGD inh 14.1µM
Cc1ccc(NC(=O)C(=O)NCC(c2ccc3c(c2)OCO3)N2CCOCC2)c(C)c1 (stereo not given)	none (no result: ALDH1A1 inh, HPGD inh, IMPase Li inh, Luc counter)
CC(=O)N=c1sc2ccccc2n1C	none
Cc1ccc(O)c(C(=O)c2cc(C#N)c3nc4ccccc4n3c2)c1	none (no result: Lamin A splicing, HPGD inh)
COc1ccc(-n2c(=O)c3c4c(sc3n3c(=S)[nH]nc23)CCC4)cc1	none (no result: Lamin A splicing, HPGD inh, IMPase Li inh, Luc counter)
COc1ccc(CNC(=O)c2ccccc2SC)cc1	HPGD inh 6.3µM
CCOC(=O)C1CCCN(C(=O)c2cc(-c3ccccc3)on2)C1 (stereo not given)	HPGD inh 28.2µM
CC(=O)NCCNc1ncncc1-c1ccccc1CN(C)C	none (no result: HPGD inh, Luc counter)
CCC(C)C(=O)OC1CCC=C2C=CC(C)C(CCC3CC(O)CC(=O)O3)[C@@H]21 (stereo not given in full)	Lamin A splicing inconclusive
C/C(=C/C(=O)O)C(=O)Nc1cccc(C(F)(F)F)c1	none (no result: HPGD inh)
CCn1c2c(c(=O)n3ncc(C(=O)Nc4cc(Cl)ccc4C)c13)CN(Cc1ccc(OC)cc1)CC2	none (no result: ALDH1A1 inh, HPGD inh, IMPase Li inh, Luc counter)
CCOC(=O)CSc1nc2ccc(NC(=O)COc3ccc(F)cc3)cc2s1	none (no result: ALDH1A1 inh, HPGD inh, IMPase Li inh, Luc counter)
Cc1ccc(S(=O)(=O)NC(CC(=O)NCc2ccco2)c2ccco2)cc1 (stereo not given)	ALDH1A1 inh 25µM
N/C(=N\c1nc2c(c(=O)[nH]1)CCCC2)Nc1ccccc1Sc1ccccc1	none
CCOc1cc(C(=O)OCC(=O)NC(C)c2ccccc2)ccc1OCC(=O)N1CCOCC1 (stereo not given)	Lamin A splicing inconclusive, ALDH1A1 inh inconclusive (no result: HPGD inh)
CCOc1cc(N2CCOCC2)c(OCC)cc1NC(C)C(=O)N1CCN(CC)CC1 (stereo not given)	Lamin A splicing inconclusive, ALDH1A1 inh 22µM (no result: HPGD inh)
O=C(CCc1ccccc1)NNC(=O)Cc1ccccc1	none (no result: HPGD inh)
CCO[Si](CCCN)(OCC)OCC	none (no result: Lamin A splicing, Luc counter)
CC(=O)OCC1(C)CN(c2ccccc2)NC1=O (stereo not given)	ALDH1A1 inh 10µM (no result: Lamin A splicing, HPGD inh)
COc1ccc(C(=O)N[C@H](C(=O)OCc2cc(=O)oc3cc(C)ccc23)C(C)C)cc1	ALDH1A1 inh 11.2µM
COc1ccc2c(c1)-c1c(sn(-c3ccccc3)c1=S)C(C)(C)N2	Lamin A splicing inconclusive
O=S(=O)(c1cccc(S(=O)(=O)N2CCCC2)c1)c1cccc(S(=O)(=O)N2CCCC2)c1	ALDH1A1 inh inconclusive
Cn1cccc1-c1cc(C(=O)N2CCc3c([nH]c4ccccc34)C2c2ccccn2)[nH]n1 (stereo not given)	ALDH1A1 inh 13µM (no result: Lamin A splicing, HPGD inh)
CC(C)(C)NC(=O)NC(=O)CN1CCN(c2ncc(C(F)(F)F)cc2Cl)CC1	Lamin A splicing inconclusive, ALDH1A1 inh 28µM
O=C(c1ccc(-c2ccccc2)cc1)N1CCC(C(=O)N2CCCC2)CC1	HPGD inh 16µM
COc1cccc(C(=O)Oc2ccccc2/C=C\C(=O)c2cc3ccccc3o2)c1	Lamin A splicing inconclusive
CCOc1ccc2nc(NS(=O)(=O)c3ccc4c(c3)n(C)c(=O)n4C)sc2c1	ALDH1A1 inh inconclusive, HPGD inh 25.1µM
COC(=O)C1(CC(C)C)C=C2C(=C(C(C)C)C(=O)C2C)CN1 (stereo not given)	ALDH1A1 inh 35µM, HPGD inh inconclusive (no result: Lamin A splicing)
C[C@@H](C(=O)Nc1ccc2ccccc2c1)[C@H]1C[C@]1(C)[C@H](NC(=O)OCc1ccccc1)c1ccccc1	Lamin A splicing inconclusive, ALDH1A1 inh 12.6µM
COC(=O)c1c(C)[nH]c(O)c1C=Nc1ccc(C(C)C)cc1	ALDH1A1 inh inconclusive, HPGD inh 25.1µM
COc1ccc(CCNC(=O)CC2SC(=NCCc3ccccc3)NC2=O)cc1 (stereo not given)	ALDH1A1 inh 28µM
COC(=O)c1cccc(NC(=O)CCc2ccccc2)c1	ALDH1A1 inh 25µM, HPGD inh 25µM
CCN(CC)C(=O)CSc1nc(C)cc(C)c1C#N	ALDH1A1 inh inconclusive (no result: HPGD inh)
O=C1C=C(NCc2ccc(Cl)cc2)CC(c2ccco2)C1 (stereo not given)	none
CC(C)CC(NC(=O)C1CCCCC1)C(=O)N1CCN(c2ccccn2)CC1 (stereo not given)	ALDH1A1 inh inconclusive
CCc1nnnn1-c1ccc([N+](=O)[O-])cc1C	none (no result: HPGD inh)
COc1ccc2c(c1)C(=O)[C@@H](OC(=O)Nc1cc(OC)c(OC)c(OC)c1)[C@H](c1ccc(OC)c(Br)c1)O2	none (no result: Lamin A splicing)
O=[N+]([O-])c1ccc(C(c2sc3nc(-c4ccco4)nn3c2O)N2CCN(c3cccc(Cl)c3)CC2)cc1 (stereo not given)	none (no result: ALDH1A1 inh, HPGD inh, IMPase Li inh, Luc counter)
